Compound activity deposited in PubChem BioAssay by National Center for Advancing Translational Sciences (NCATS).
Rows were chosen to be rich in hits. Some 2.1% of all compounds tested hit in one or more screens of this group.
TDP-43 yeast inh: TDP-43 toxicity inhibition in yeast | TDP-43 expressing yeast growth rescue, BacTiter-Glo, 24 h | Potency, µM (top dose mostly 46.1 µM), without a hit: at the top dose growth rescue (activation), usual class: activators | actives 1.8% (n = 410,000); note: % of control where 0% means no effect; nearly all actives have a fitted effect of over 50% in size
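Growth rescue of TDP-43-toxic yeast measured as ATP luminescence (BacTiter-Glo). Cells grown to mid-log in raffinose, induced in galactose at OD600=0.02, exposed to compound 24 hr at 30 deg C.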
aSyn yeast inh: rescues yeast growth from alpha-synuclein toxicity | Yeast expressing alpha-synuclein, growth rescue, BacTiter-Glo, 24 h | actives 0.14% (n = 370,000) | Potency, µM (highest dose often 46.1 µM), without a hit: top-dose growth rescue (activation), actives largely listed as activators | AID 652106; note: % of control where 0% means no effect; nearly all actives have a fitted effect of over 65% in size
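Readout is rescue of growth in alpha-synuclein-expressing yeast, so inhibitors of toxicity appear as activators. Growth after 24 hr at 30 deg C in galactose medium is quantified by luminescence.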
FUS suppressor: rescues growth of FUS-expressing yeast; S. cerevisiae FUS-expressing, growth rescue, OD600, 24 h; Potency, µM (series often up to 76.6 µM), hits mostly activators; actives 0.24% (n = 390,000); AID 1347120;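 note: plate controls were DMSO vehicle for no effect and reference control for full effect; nearly all actives have a fitted effect of over 55% in size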
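Steps: raffinose overnight preculture; dilution to OD 0.005 in 2% galactose minimal medium; compound addition (concentration series); 24hr at 30C, 99% humidity; absorbance read at 600 nm.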
Abeta rescue: compounds reversing amyloid beta toxicity in yeast; yeast expressing A-beta42, growth rescue, OD600, 48 h; response scale: 0% DMSO, 100% iron-clioquinol control; Potency, µM (titrated, usually from 46.1 µM), usual class: activators; actives 0.063% (n = 410,000); AID 1347071; note: nearly all actives have a fitted effect of over 55% in size
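Growth rescue measured by 600 nm absorbance after 48 h yeast culture at 30 C with compound. Values normalized between DMSO and an equimolar ferric chloride plus clioquinol control.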
* hit, by the source's call; i = inactive; ? = inconclusive; . = no result shown; ! = not active in a repeat; [ ] = dose if it differs, or a comment. Calls come from the whole dose curve; as a rule, active = well fitted curve in the direction sought with a large enough effect; inconclusive = small, poorly fitted or top-dose-only effect, or another doubt; inactive = no such curve, though single readings can be large; an effect the other way counts as inactive or inconclusive. Potency is the fitted concentration of half-maximal effect.

SMILES	TDP-43 yeast inh	aSyn yeast inh	FUS suppressor	Abeta rescue
Cc1cc(OCc2cc(C(=O)N(C)Cc3ccccn3)no2)cc(C)c1Cl	?	4.8%	?	?
CC1CCCCN1C(=S)NC(=O)c1cc(Br)ccc1Cl (stereo not given)	25.1µM*	13.0%	i	i
Cc1cc(C)c2oc(-c3cccc(N)c3)nc2c1	11.2µM*	6.5%	i	i
CCn1c(SCC(=O)Nc2nc(-c3ccc(C)cc3)cs2)nnc1-c1ccccc1	-2.9%	-12.4%	i	i
CC1(C)OB(c2cnc(C#N)nc2)OC1(C)C	.	0.1%	.	.
CCc1ccc(Nc2nc(N)nc(CSc3nc4ccccc4s3)n2)cc1	25.1µM*!	0.9%	i	?
CCN(C(=O)COC(=O)c1ccc(O)cc1)c1cccc2ccccc12	?	29.2%	i	7.94µM*
Cc1ccc(Oc2nc3ccccn3c(=O)c2/C=C(\C#N)c2nc3ccccc3s2)c(C)c1	18.2%	.	i	i
Cc1ccc(/C(N)=N/OC(=O)c2ccc3c(c2)OCO3)cc1	?	-10.2%	i	i
Clc1cccc2sc(N3CCN(c4ccccc4)CC3)nc12	3.55µM*	0.0%	i	i
Cc1cc(N)n2ncc(-c3ccc(F)cc3)c2n1	18.9%	2.8%	i	i
N#Cc1c2c(c(Cl)n3c1nc1ccccc13)CCCC2	.	4.4%	.	.
COc1cc(/C=C/c2nc(N)nc(-c3ccccc3O)n2)cc(OC)c1OC	-8.6%	-1.0%	i	i
O=C(NCC(c1ccco1)N1CCc2ccccc21)c1ccccc1Br (stereo not given)	14.1µM*	13.3%	i	i
C=CCNc1nc(Cl)nc(Nc2ccc(OC)cc2)n1	6.0%	0.6%	i	i
COc1ccc(C2CC(=O)c3cc(-c4nc(-c5cccc([N+](=O)[O-])c5)cs4)c(=O)n(-c4ccc(C)c(C)c4)c3C2)cc1 (stereo not given)	-8.5%	.	i	i
C[C@]12c3[nH]c4ccc(Cl)cc4c3CCN1C(=O)[C@@H](CC(=O)NCC13CC4CC(CC(C4)C1)C3)C[C@@H]2C(=O)N1CCCCC1	19.2%	15.8µM*	i	i
S=C(NCCCCc1ccccc1)NCc1ccccc1	14.5%	-0.1%	i	15.8µM*
CN(C)CC(C(=O)c1ccccc1)c1ccccc1 (stereo not given)	8.5%	-1.3%	.	i
COc1ccccc1-c1nc(C(=O)NCC2CCCO2)cc2c1[nH]c1ccccc12 (stereo not given)	20µM*	-12.0%	?	i
OC(c1ccc(F)cc1)c1nc(-c2ccc(F)c(Cl)c2)cs1 (stereo not given)	-85.5%	-59.3%	i	i
CCOC(=O)c1c(N)sc2c1CCC1C(=O)N(C3CCCCC3)C(=O)C21 (stereo not given)	-14.6%	0.1%	28.2µM*	i
Cc1cc(C)c(C#N)c(SCC(=O)c2cccs2)n1	2.82µM*	11.6%	i	i
CC(C)(Oc1ccc(Cl)cc1)C(=O)NNC(=O)c1ccc(Br)o1	14.1µM*	1.8%	i	i
Cc1oc(C)c2c(=O)ccc3c(c12)OC(N)=C(C#N)C3c1ccccc1 (stereo not given)	-19.3%	11.2%	i	i
SMILES	TDP-43 yeast inh	aSyn yeast inh	FUS suppressor	Abeta rescue
O=C1CC(c2ccccc2)Sc2ccccc2N1 (stereo not given)	11.2µM*	.	i	i
Cc1c(/C=C/C(=O)c2ccc(Cl)s2)cnn1C	12.6µM*	3.0%	i	i
COCc1cccc(C2=CC(=O)C[C@H](c3ccc(OC)cc3)C2)c1	14.1µM*	4.9%	i	i
CCSc1nnc(NC(=O)CSc2nccn2-c2cc(C)cc(C)c2)s1	23.0%	4.3%	i	i
CC(C)(C)OC(=O)N1CCC(c2c(C(=O)N3CCN(c4ccccn4)CC3)cnn2-c2ccccc2Cl)CC1	-16.9%	.	i	i
COc1ccc(Nc2ncnc3c2cnn3-c2ccc(C)cc2C)cc1	?	.	i	i
CC(C)=CC(=O)O[C@@H]1Cc2cc3ccc(=O)oc3cc2OC1(C)C	14.1µM*	8.2%	i	i
O=C(CSc1nc2ncccc2o1)Nc1cccc(C(F)(F)F)c1	10µM*	.	i	12.6µM*
CC(C)CC(=O)Nc1ccccc1N1CCCC1	-18.3%	-11.0%	.	i
Cc1ccc(NC(=O)C(NS(=O)(=O)c2ccc3c(c2)CCC(=O)N3)c2ccccc2)cc1C (stereo not given)	-6.9%	.	?	i
COc1ccc(S(=O)(=O)N2CCCCC2)cc1NC(=S)Nc1cccc(Cl)c1C	-6.3%	0.9%	2.82µM*	i
O=C(COc1ccccc1)Nc1nc2c(s1)CCCC2	28.1%	4.9%	i	?
COc1cccc(C(=O)Nc2cccc(OCc3cc(=O)n4cc(C)ccc4n3)c2)c1	9.8%	.	i	i
Cc1ccc(C(=O)c2cc3c(cc2[N+](=O)[O-])OCCO3)cc1	12.6µM*	-7.1%	i	i
COc1ccc(C=Nn2c(-c3ccc(F)cc3)n[nH]c2=S)c(OC)c1OC	.	.	i	.
COc1ccccc1CCN1COc2c(cc3c(C)c(C)c(=O)oc3c2C)C1	6.5%	.	i	i
Cc1cc(NC(=O)Cn2nc(C)n3cccc3c2=O)ccc1Br	0.5%	.	i	i
Cc1ccc(Cc2c(-c3ccco3)nc3c4ccccc4ccn23)cc1	0.0%	12.6µM*	i	i
Cc1ccccc1OCC(=O)NNC(=O)C1CCN(c2ncnc3sc(C)c(C)c23)CC1	3.7%	1.8%	i	i
Cc1sc2ncn(CC(=O)N3CCN(c4ccc(F)cc4)CC3)c(=O)c2c1S(=O)(=O)N1CCCCC1	8.2%	.	?	i
COc1cc(-c2cc3nc(NC4CCCCC4)ccn3n2)cc(OC)c1OC	35.5µM*	0.7%	i	i
O=C(Nc1nnc(-c2ccc3c(c2)CCCC3)o1)c1ccc(Cl)cc1Cl	3.98µM*	?	i	?
CCCC12CN3CC(C)(CN(C1)C31CCCCC1)C2=O	11.8%	0.0%	i	i
Nc1n[nH]c(N)c1N=Nc1ccc(Cl)cc1	7.4%	-2.1%	.	i
O=C(CSc1nccn1-c1ccc(F)cc1)Nc1ccc(OC(F)(F)F)cc1	15.8µM*	.	i	?
SMILES	TDP-43 yeast inh	aSyn yeast inh	FUS suppressor	Abeta rescue
N/C(=N\OC(=O)c1ccc2c(c1)OCO2)c1ccc(Cl)cc1	3.16µM*	-41.2%	i	i
CC(C)(C)c1cccc(S(=O)(=O)N2CCN(c3nc(-c4cccs4)nc4ccccc34)CC2)c1	.	-1.6%	.	.
CCOc1ccc(C(=O)NC(=S)Nc2ccccc2N2CCCCC2)cc1[N+](=O)[O-]	21.7%	-2.1%	i	i
CCCC[C@@H]1CNC(=S)N1CCc1cccc2ccccc12	35.5µM*	20.6%	i	?
CC(=O)c1cccc(S(=O)(=O)N2CCN(c3nc(-c4cccs4)nc4ccccc34)CC2)c1	.	-5.2%	.	.
O=S(=O)(CCSc1nc2ccccc2o1)c1nc2ccccc2s1	11.2µM*	-18.2%	i	i
Cc1cccc(N2CCN(C(=O)CS(=O)(=O)Cc3nc(-c4ccccc4C)oc3C)CC2C)c1 (stereo not given)	25.1µM*	.	?	i
CCCC1CCC2(CCCN2CCOC(=S)Nc2ccccc2OC)CC1 (stereo not given)	.	.	i	.
